# The supplement of paper PMC9254222
# The full ranking holds about 1,100 compounds; the median of “Wnt reporter firefly/Renilla luciferase ratio relative to plate median” is about 1.1, and the highest 2% start at about 1.6. The list comes from a sample in which the highest values are over-represented; it also holds similar structures and randomly drawn compounds.
# Tested on: HEK293T (UBE3A T485A transfected, BAR Wnt reporter)
# Experiment: Wnt reporter firefly/Renilla luciferase ratio relative to plate median (fold (linear ratio)); higher = more Wnt/beta-catenin reporter activation
# Details: 24 h
# In short: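 HEK293T cells were seeded at 4500 cells/well in white 384-well plates and grown in DMEM with 10% FBS at 37°C and 5% CO2. The cells were transfected using Fugene 6 with a BAR firefly luciferase Wnt reporter, TK-Renilla and an expression plasmid, and four hours later robots added the chemicals at 0.01–100 uM for 24 h before a Dual-Glo luciferase readout. Wnt activity was taken as the firefly/Renilla ratio and cell health as raw Renilla, each median-centred per plate. Values are averages of four biological replicates.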
SMILES,Wnt reporter firefly/Renilla luciferase ratio (concentration: 0.1 uM),Wnt reporter firefly/Renilla luciferase ratio (concentration: 1 uM),Wnt reporter firefly/Renilla luciferase ratio (concentration: 10 uM),Wnt reporter firefly/Renilla luciferase ratio (concentration: 100 uM),Wnt reporter firefly/Renilla luciferase ratio (concentration: 0.01 uM),Wnt reporter firefly/Renilla luciferase ratio (concentration: .1 uM)
OCCO [Ethylene glycol],1.37,1.07,1.12,1.27,,
O=C(O)[C@H](O)[C@@H](O)C(=O)O [L-Tartaric acid],1.14,1.29,0.958,1.46,,
OC[C@H]1O[C@@H]2O[C@H]3[C@H](O)[C@@H](O)[C@@H](O[C@H]4[C@H](O)[C@@H](O)[C@@H](O[C@H]5[C@H](O)[C@@H](O)[C@@H](O[C@H]6[C@H](O)[C@@H](O)[C@@H](O[C@H]7[C@H](O)[C@@H](O)[C@@H](O[C@H]1[C@H](O)[C@H]2O)O[C@@H]7CO)O[C@@H]6CO)O[C@@H]5CO)O[C@@H]4CO)O[C@@H]3CO [alpha-Cyclodextrin],1.02,1.09,0.976,0.971,,
CCN(Cc1c(F)cccc1Cl)c1c([N+](=O)[O-])cc(C(F)(F)F)cc1[N+](=O)[O-] [Flumetralin],1.65,1.11,0.843,0.851,1.23,
CCCCOC(=O)CCCCC(=O)OCCCC [Dibutyl hexanedioate],0.981,0.969,1,1.08,,
CC(=O)OCCC(C)C [3-Methylbutyl acetate],1.41,0.938,1.03,1.09,,
S=C([S-])NCCNC(=S)[S-].S=C([S-])NCCNC(=S)[S-].[Mn+2].[Zn+2] [Mancozeb],0.999,0.95,0.951,,0.932,
CCCCCCCCCCCC[N+](C)(C)C.[Cl-] [Dodecyltrimethylammonium chloride],1.41,1.1,0.377,,,
"O=C(c1ccc(O)cc1O)c1ccc(O)cc1O [2,2',4,4'-Tetrahydroxybenzophenone]",1.29,1.33,1.49,0.463,,
COc1ccc(S(=O)(=O)N2C(=O)[C@@](c3ccccc3OC)(N3C[C@H](O)C[C@H]3C(=O)N(C)C)c3cc(Cl)ccc32)c(OC)c1 [Nelivaptan],1.09,0.857,0.612,0.355,,
O=C(CCCN1CCC(O)(c2ccc(Cl)cc2)CC1)c1ccc(F)cc1 [Haloperidol],1.01,0.984,0.916,0.572,,
O=C(NS(=O)(=O)/C=C/c1cccs1)c1ccc(F)cc1Br,1.13,1.12,0.456,0.251,,
Cc1cn([C@H]2C=C[C@@H](CO)O2)c(=O)[nH]c1=O [Stavudine],1.03,1.04,0.931,1.62,,
CCCCOC(=O)C(C)Oc1ccc(Oc2ccc(C(F)(F)F)cn2)cc1 (stereo unspecified) [Fluazifop-butyl],1.71,1.15,1.54,1.13,1.15,
CC[C@H](NC(=O)c1cc(F)ccc1[N-]S(=O)(=O)c1cccc2cccnc12)c1ccccc1.[Na+],1.22,1.08,1.18,0.234,,
CN1C(=O)CC[C@H]1c1cccnc1 [Cotinine],0.928,0.981,1.03,1.13,,
OC(Cn1cncn1)(Cn1cncn1)c1ccc(F)cc1F [Fluconazole],1.15,0.884,1.33,1.25,,
C=CCc1ccc(O)c(OC)c1 [Eugenol],1.02,1.13,1.19,1.55,,
CCSC(=O)N(CC(C)C)CC(C)C [Butylate],1.31,1.21,1.71,0.486,1.05,
COC(=O)c1ccccc1C(=O)O [Monomethyl phthalate],1.05,1.09,1.11,1.4,1.05,
CC(=O)OCCOCCOCCOC(C)=O [Triethylene glycol diacetate],1.25,1.16,1.07,1.26,,

SMILES,Wnt reporter firefly/Renilla luciferase ratio (concentration: 0.1 uM),Wnt reporter firefly/Renilla luciferase ratio (concentration: 1 uM),Wnt reporter firefly/Renilla luciferase ratio (concentration: 10 uM),Wnt reporter firefly/Renilla luciferase ratio (concentration: 100 uM),Wnt reporter firefly/Renilla luciferase ratio (concentration: 0.01 uM),Wnt reporter firefly/Renilla luciferase ratio (concentration: .1 uM)
CCOCCOCCO [2-(2-Ethoxyethoxy)ethanol],0.833,1.24,0.948,1.26,,
"CC(C)(C)c1ccc(O)c(C(C)(C)C)c1 [2,4-Di-tert-butylphenol]",0.984,1.32,1.13,1.1,,
CN(C)C(=O)NC1(c2ccccc2)CCN(CCC[C@@]2(c3ccc(Cl)c(Cl)c3)CCCN(C(=O)c3ccccc3)C2)CC1,1.08,0.903,0.985,,,
CCCc1ccccc1 [Propylbenzene],0.987,0.856,0.88,1.43,,
CCCCC(CC)COC(=O)CCCCC(=O)OCc1ccccc1 (stereo unspecified) [Benzyloctyl adipate],0.909,1.03,1.13,1.12,,
COc1cc2c3c(n(CCCn4ccnc4)c(=O)c2cc1OC)-c1cc2c(cc1C3=O)OCO2.Cl,0.457,0.72,0.631,0.938,1.15,
"O=C(OCCCCCCOC(=O)c1ccccc1)c1ccccc1 [Hexane-1,6-diyl dibenzoate]",0.955,0.846,1.01,1.37,,
CC(=O)Oc1ccccc1C(=O)O [Aspirin],1.2,1.04,1.15,0.812,,
CCCN(CCC)C(=O)SCC,1.22,0.859,1.3,1.09,1.35,
"CC(C)=CCC/C(C)=C\CO [(2Z)-3,7-Dimethylocta-2,6-dien-1-ol]",1.17,0.941,1.5,1.03,,
COc1c(N2CC3CCCNC3C2)c(F)cc2c(=O)c(C(=O)O)cn(C3CC3)c12 (stereo unspecified) [Moxifloxacin],1.02,1.07,0.95,0.752,0.907,
CCO[Si](CCCNC(N)=O)(OCC)OCC [1-[3-(Triethoxysilyl)propyl]urea],1.11,0.853,1.36,1.66,,
O=C(O)c1cccnc1 [Nicotinic acid],1.02,1.17,0.874,1.27,,
NCCO [Ethanolamine],,0.968,1.41,2.04,,1.09
CCCCCCCCCCCCCCOS(=O)(=O)[O-].[Na+] [Sodium myristyl sulfate],1.14,1.11,1.06,0.293,,
CC(C)CCCCCCOC(=O)c1ccc(C(=O)OCCCCCCC(C)C)c(C(=O)OCCCCCCC(C)C)c1 [Triisononyl trimellitate],1.08,0.919,1.18,1.34,,
C[C@@H](Oc1ccc(CNC(=O)c2cccnc2Oc2ccc3c(c2)OCO3)c(F)c1)C(=O)O,1.14,1.12,1.13,1.33,,
CC(C)(O)c1ccc(CNC(=O)c2cccnc2Oc2ccc(F)cc2)cc1,0.96,1.05,1.22,0.695,,
CC(C)(c1ccc(O)cc1)c1ccc(O)cc1 [Bisphenol A],1.13,1.05,0.924,0.302,1.09,
CCCOC(=O)c1ccc(O)cc1 [Propylparaben],1.46,1.02,0.949,0.169,,
Cc1ccccc1Cl [2-Chlorotoluene],0.964,0.931,1.37,1.44,,

SMILES,Wnt reporter firefly/Renilla luciferase ratio (concentration: 0.1 uM),Wnt reporter firefly/Renilla luciferase ratio (concentration: 1 uM),Wnt reporter firefly/Renilla luciferase ratio (concentration: 10 uM),Wnt reporter firefly/Renilla luciferase ratio (concentration: 100 uM),Wnt reporter firefly/Renilla luciferase ratio (concentration: 0.01 uM),Wnt reporter firefly/Renilla luciferase ratio (concentration: .1 uM)
CC1COc2c(N3CCN(C)CC3)c(F)cc3c(=O)c(C(=O)O)cn1c23 (stereo unspecified) [Levofloxacin],1.2,1.05,1.11,1.45,1.21,
CCCCCCCCCC(=O)O [Decanoic acid],1.43,1.04,1.39,0.794,,
CC(C)COC(=O)CCCCC(=O)OCC(C)C [Diisobutyl adipate],1.11,1.15,1.28,1.44,,
CCCCc1ccc2c(n1)[C@@H](c1ccc(OC)cc1C[C@H](C)C(=O)[O-])[C@H](C(=O)[O-])[C@H]2c1ccc2c(c1)OCO2.[Na+].[Na+],1.37,1.08,1.18,0.429,,
COc1ccc(CC(N)C(=O)NC2C(CO)OC(n3cnc4c(N(C)C)ncnc43)C2O)cc1 (stereo unspecified) [Puromycin],0.78,0.249,,,0.865,
CC(C)CC(C=O)NC(=O)C(CC(C)C)NC(=O)C(CC(C)C)NC(=O)OCc1ccccc1 (stereo unspecified),0.85,2.61,,,0.993,
c1ccc2cc3ccccc3cc2c1 [Anthracene],0.982,0.92,0.951,2.12,,
"O=C(O)c1cccc(C(=O)O)c1 [1,3-Benzenedicarboxylic acid]",1.21,1.28,1.24,1.02,,
N#CSCSc1nc2ccccc2s1 [2-(Thiocyanomethylthio)benzothiazole],0.88,1.09,1.06,,0.895,
CC(C)=CCC/C(C)=C/CO [Geraniol],1.1,1.26,1.15,1.75,,
CCC(C)c1ccccc1O (stereo unspecified) [2-(Butan-2-yl)phenol],1.19,0.977,0.947,1.14,,
O=C(N[C@@H](Cc1ccccc1)[C@@H](O)C(=O)N1C[C@@H](O)[C@@H](O)C1)c1cc2cc(Cl)ccc2[nH]1 [Ingliforib],1.29,1.69,0.888,0.353,,
CC[C@]1(O)C[C@H]2C[N@](CCc3c([nH]c4ccccc34)[C@@](C(=O)OC)(c3cc4c(cc3OC)N(C=O)[C@H]3[C@@](O)(C(=O)OC)[C@H](OC(C)=O)[C@]5(CC)C=CCN6CC[C@]43[C@@H]65)C2)C1 [Vincristine],,,0.418,,0.387,
CCCCCCCCO [1-Octanol],0.948,0.949,1.11,1.09,,
CC(C)c1cccc(C(C)C)c1NC(=O)[N-]S(=O)(=O)c1cc(C(C)(C)O)co1.[Na+],1.05,1.08,1.2,1.05,,
"CC(C)(C)c1cccc(C(C)(C)C)c1O [2,6-Di-tert-butylphenol]",1.12,1.01,1.3,1.72,,
Oc1ccccc1 [Phenol],0.93,1.28,1.19,1.35,,
CCCCCCCCCCCCc1ccccc1S(=O)(=O)O [Dodecylbenzenesulfonic acid],1.14,1.13,1.2,1.04,,
O=C(OCCOCCOC(=O)c1ccccc1)c1ccccc1 [Diethylene glycol dibenzoate],1.08,1.16,1.34,1.44,,
Cl.Nc1ccn([C@@H]2O[C@H](CO)[C@@H](O)[C@@H]2O)c(=O)n1 [Cytarabine hydrochloride],1.1,0.941,0.171,0.125,,
CCOC(=O)C(C)Oc1ccc(Oc2cnc3cc(Cl)ccc3n2)cc1 (stereo unspecified) [Quizalofop-ethyl],1.1,1.03,1.09,0.981,0.779,
